# Reference: PubChem BioAssay (NCATS)
# Inconclusive results are not listed. A call without a number means that no potency is given here. Active and inactive are the calls of the source. Unless noted, the call rests on the fitted dose curve; in most records, active means well fitted curve in the direction sought with a large enough effect; inconclusive means small, poorly fitted or top-dose-only effect, or another doubt; inactive means no such curve, though single readings can be large; an effect the other way counts as inactive or inconclusive.
# Legend:
# [1] = AP1 Signaling Pathway (AID 357; active means well fitted curve in either direction with a large enough effect, not every such curve was filed as active;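 further: ME-180 reporter cells stimulated with EGF at its EC50 level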)
# Outline: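 AP-1-bla ME-180 cells, Opti-MEM + 0.5% dialyzed FBS, plated overnight 37 °C. Cpd titration + EC50 EGF, 5 h 37 °C. CCF4 2.5 h RT; ex 405, em 460/530 ratio → %activity, AC50.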
# [2] = NFAT Signaling Pathway (AID 444; active means well fitted curve in either direction with a large enough effect, not every such curve was filed as active;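 further: carbachol stimulus at about its EC50 of 1 µM final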); details: Jurkat NFAT-bla M1, carbachol, beta-lactamase ratio, 5 h; at 17.2 µM (top of the series) unless noted
# Outline: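 Jurkat cells carrying an NFAT-driven β-lactamase reporter and co-transfected muscarinic M1 receptor were treated with compound plus carbachol (1 uM final, an EC50 level) for 5 h at 37 °C. CCF4 loading followed for 1 h at RT; 460/530 nm ratio gave %activity.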
# [3] = Stat Signaling Pathway (AID 446; active means well fitted curve in either direction with a large enough effect, not every such curve was filed as active;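 further: ME-180 cervical cancer cells given 40 pM IL-6 alongside compound; SIE-controlled beta-lactamase reporter measured as 460/530 nm FRET emission ratio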)
# Outline: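 Reporter line: ME-180 cervical carcinoma, SIE-beta-lactamase. Treatment: compound with 40 pM IL-6, 5 hrs, 37 C, in low-serum OPTI-MEM with 10 mM HEPES pH 7.3. Detection: 460/530 nm fluorescence.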
# [4] = target: Glucocorticoid receptor (Homo sapiens) (UniProt P04150); experiment: GR-GFP Redistribution (AID 450;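 active means compounds whose dose series gives a full or clear partial fitted curve of increased nuclear translocation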; further: potency means the concentration at half of the fitted maximal effect); details: U2OS GR-GFP nuclear translocation, laser cytometry, 2 h
# [5] = target: Glucocorticoid receptor (Homo sapiens) (UniProt P04150); experiment: GR-EFC Redistribution (AID 451; calls by dose curve; further: potency means the concentration at half of the fitted maximal effect); details: CHO-K1 GR-EFC translocation, beta-gal luminescence, 2 h
# Outline: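 CHO-K1 cells stably expressing nuclear-localized β-gal enzyme acceptor and GR fused C-terminally to the enzyme donor fragment; ligand-driven nuclear translocation restores β-gal by complementation. Compounds titrated up to 46 uM final, 2 h at 37 °C; luminescence read.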
# [6] = target: Mitogen-activated protein kinase 10 (Mus musculus) (UniProt Q61831); experiment: JNK3 AlphaScreen Assay (AID 530; active means well fitted curve in either direction with a large enough effect, not every such curve was filed as active;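 further: kinase came from lysate of stimulated human HepG2 cells; signal reports phosphorylation of biotinylated GST-cJun 1-79 at Ser73 with 10 µM ATP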)
# Outline: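 Inhibitors reduce antibody binding to phosphorylated biotin-cJun, lowering AlphaScreen luminescence. Lysates from HepG2 cells pre-activated by IL-1beta plus TNF-alpha supplied JNK3; compounds were titrated.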
# [7] = target: 3',5'-cyclic-AMP phosphodiesterase 4B (Homo sapiens) (UniProt Q07343); experiment: qHTS Assay for Inhibitors of PDE-IV (AID 607; active means well fitted activation curve with a large enough effect in the main read-out, with a control signal flat, not every such curve was filed as active)
# Outline: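 Cell-based read-out of cAMP via a modified cyclic nucleotide-gated channel and membrane potential dye (535/590 nm) in HEK293 cells expressing PDE4 endogenously. Compounds tested up to 22.9 uM final; 100 uM RO 20-1724 reference.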
# [8] = qHTS Assay for Lipid Storage Modulators (AID 1519; calls by dose curve); details: Drosophila S3 cells, BODIPY lipid droplet/cell ratio, laser cytometry, cells loaded with oleic acid; for activity change, negative = inhibition: at 25.7 µM (top of the series)
# Outline: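 Cells seeded at 5,000 per well were treated with compounds over a concentration series and loaded with oleic acid (400 uM, as added). Lipid droplet fluorescence (488 nm excitation, 500-530 nm channel) was read by laser-scanning cytometry and normalized to 20 uM Triacsin C.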
# [9] = target: Ubiquitin carboxyl-terminal hydrolase 1 (Homo sapiens) (UniProt O94782); experiment: Inhibitors of USP1/UAF1: Pilot qHTS (AID 504865);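 further: rhodamine fluorescence freed from ubiquitin-rhodamine substrate followed over time; top concentration of the series differs between compounds; nearly all actives have a fitted effect of over 35% in size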
# Outline: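 In 50mM HEPES pH 7.8 containing 0.5mM EDTA, 1mM TCEP, 0.1 mg/ml BSA and 0.01% Tween-20, 1nM USP1/UAF1 is exposed to compound for 15 min, then Ub-Rho (150nM final) is added and fluorescence is read over time.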
# [10] = S16 Schwann cell viability assay (CellTiter-Glo assay) (AID 624031);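 further: cellular ATP luminescence as a viability measure; nearly all actives have a fitted effect of over 70% in size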
# Outline: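 Luminescent ATP read-out (CellTiter-Glo) after 24 h compound exposure of native S16 rat Schwann cells at 37 °C. Signals were normalized between cell-free wells and DMSO-treated cells, set as 0% activity.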
# [11] = qHTS profiling for inhibitors of Plasmodium falciparum proliferation (AID 504749); further: potency means the concentration at half of the fitted maximal effect; on all read-outs here: nearly all actives have a fitted effect of over 60% in size; details: P. falciparum in erythrocytes, SYBR Green DNA, 72 h; for activity, negative = inhibition: at 12.8 µM (top of the series)
# Outline: (§1)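 Parasite proliferation within erythrocytes, 72 h exposure. Endpoint: SYBR Green I fluorescence after overnight lysis at room temperature. Controls: 0.29 uM artemisinin, DMSO.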
# AS120 = experiment: as above; details: P. falciparum in erythrocytes, SYBR Green DNA, 72 h; series mostly up to 12.8 µM
# Outline: as §1
# C2A = experiment: as above; details: P. falciparum in erythrocytes, SYBR Green DNA, 72 h; series mostly up to 12.8 µM
# Outline: as §1
# CP237 = experiment: as above; details: P. falciparum in erythrocytes, SYBR Green DNA, 72 h; series mostly up to 12.8 µM
# Outline: as §1
# CP238 = experiment: as above; details: P. falciparum in erythrocytes, SYBR Green DNA, 72 h; series mostly up to 12.8 µM
# Outline: as §1
# CP252 = experiment: as above; details: P. falciparum in erythrocytes, SYBR Green DNA, 72 h; series mostly up to 12.8 µM
# Outline: as §1
# FAB9 = experiment: as above; details: P. falciparum in erythrocytes, SYBR Green DNA, 72 h; series mostly up to 12.8 µM
# Outline: as §1
# HB3 = experiment: as above; details: P. falciparum in erythrocytes, SYBR Green DNA, 72 h; series mostly up to 12.8 µM
# Outline: as §1
# JCK = experiment: as above; details: P. falciparum in erythrocytes, SYBR Green DNA, 72 h; series mostly up to 12.8 µM
# Outline: as §1
# PAD = experiment: as above; details: P. falciparum in erythrocytes, SYBR Green DNA, 72 h; series mostly up to 12.8 µM
# Outline: as §1
# [12] = measured here: cell count channel max response
# [13] = measured here: lipid channel max response
# Chain of Ubiquitin carboxyl-terminal hydrolase 1 (Homo sapiens) (O94782 whole entry, looked up): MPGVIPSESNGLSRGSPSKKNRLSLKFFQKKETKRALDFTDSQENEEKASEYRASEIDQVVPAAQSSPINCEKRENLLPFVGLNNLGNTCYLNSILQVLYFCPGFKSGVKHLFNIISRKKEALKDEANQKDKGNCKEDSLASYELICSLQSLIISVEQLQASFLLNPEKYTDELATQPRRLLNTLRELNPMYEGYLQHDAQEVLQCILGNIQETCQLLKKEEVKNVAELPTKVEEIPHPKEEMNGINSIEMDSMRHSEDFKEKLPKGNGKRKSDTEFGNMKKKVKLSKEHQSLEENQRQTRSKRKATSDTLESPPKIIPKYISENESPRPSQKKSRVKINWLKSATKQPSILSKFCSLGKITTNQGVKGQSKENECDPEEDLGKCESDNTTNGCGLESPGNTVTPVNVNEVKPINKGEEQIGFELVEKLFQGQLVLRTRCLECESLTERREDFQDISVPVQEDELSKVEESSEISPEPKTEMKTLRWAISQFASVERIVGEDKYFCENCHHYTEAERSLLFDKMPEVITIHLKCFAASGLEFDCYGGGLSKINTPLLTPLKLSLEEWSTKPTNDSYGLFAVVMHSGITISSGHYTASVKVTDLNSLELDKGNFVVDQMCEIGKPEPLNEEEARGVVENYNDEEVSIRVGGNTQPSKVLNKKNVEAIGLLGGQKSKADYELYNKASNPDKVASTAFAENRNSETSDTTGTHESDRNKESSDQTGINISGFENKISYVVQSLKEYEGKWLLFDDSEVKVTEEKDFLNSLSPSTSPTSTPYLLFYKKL
# Chain of Glucocorticoid receptor (Homo sapiens) (P04150 whole entry, looked up, the tested form may be a part): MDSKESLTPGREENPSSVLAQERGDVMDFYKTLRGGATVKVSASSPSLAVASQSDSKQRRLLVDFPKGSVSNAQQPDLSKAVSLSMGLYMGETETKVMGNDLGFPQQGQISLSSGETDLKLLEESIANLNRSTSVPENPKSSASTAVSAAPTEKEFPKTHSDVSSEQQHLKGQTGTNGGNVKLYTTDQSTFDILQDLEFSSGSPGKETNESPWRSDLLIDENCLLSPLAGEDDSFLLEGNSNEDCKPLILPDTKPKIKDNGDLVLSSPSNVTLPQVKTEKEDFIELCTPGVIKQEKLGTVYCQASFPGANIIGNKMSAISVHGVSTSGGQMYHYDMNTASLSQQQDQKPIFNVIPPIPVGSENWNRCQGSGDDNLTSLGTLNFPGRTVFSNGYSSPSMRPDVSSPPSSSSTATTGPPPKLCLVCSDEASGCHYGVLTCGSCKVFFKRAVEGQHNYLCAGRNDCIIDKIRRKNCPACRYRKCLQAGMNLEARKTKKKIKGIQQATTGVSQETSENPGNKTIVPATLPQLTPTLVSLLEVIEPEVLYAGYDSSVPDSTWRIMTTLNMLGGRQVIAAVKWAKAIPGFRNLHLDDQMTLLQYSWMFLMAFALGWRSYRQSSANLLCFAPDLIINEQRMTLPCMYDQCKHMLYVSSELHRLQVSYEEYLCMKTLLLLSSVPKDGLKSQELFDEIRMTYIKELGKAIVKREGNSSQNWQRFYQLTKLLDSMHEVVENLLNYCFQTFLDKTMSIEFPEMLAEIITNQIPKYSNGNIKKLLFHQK
# Chain of 3',5'-cyclic-AMP phosphodiesterase 4B (Homo sapiens) (Q07343 whole entry, looked up): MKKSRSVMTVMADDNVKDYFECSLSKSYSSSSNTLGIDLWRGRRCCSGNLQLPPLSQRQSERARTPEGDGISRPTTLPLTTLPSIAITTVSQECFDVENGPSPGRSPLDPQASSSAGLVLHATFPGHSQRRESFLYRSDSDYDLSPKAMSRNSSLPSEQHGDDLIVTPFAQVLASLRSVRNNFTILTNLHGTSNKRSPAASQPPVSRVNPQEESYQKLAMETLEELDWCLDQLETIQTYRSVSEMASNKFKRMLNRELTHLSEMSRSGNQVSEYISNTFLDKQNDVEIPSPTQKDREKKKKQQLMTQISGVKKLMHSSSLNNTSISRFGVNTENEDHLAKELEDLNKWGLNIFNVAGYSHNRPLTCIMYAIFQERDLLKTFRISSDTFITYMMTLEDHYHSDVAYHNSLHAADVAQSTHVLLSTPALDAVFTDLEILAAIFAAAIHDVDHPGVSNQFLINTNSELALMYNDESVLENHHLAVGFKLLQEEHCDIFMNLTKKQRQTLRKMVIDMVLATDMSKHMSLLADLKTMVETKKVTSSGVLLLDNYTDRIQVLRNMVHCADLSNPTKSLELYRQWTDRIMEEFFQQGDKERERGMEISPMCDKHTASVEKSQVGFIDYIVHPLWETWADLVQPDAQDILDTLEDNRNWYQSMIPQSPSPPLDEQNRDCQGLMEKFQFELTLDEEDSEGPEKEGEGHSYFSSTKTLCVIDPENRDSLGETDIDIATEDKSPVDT
structure (smiles),measurement,setting,value
C[C@@H]1[C@H](C)CC[C@@]2(C(=O)O[C@H]3O[C@@H](CO[C@H]4O[C@@H](CO)[C@@H](O[C@H]5O[C@@H](C)[C@@H](O)[C@@H](O)[C@@H]5O)[C@@H](O)[C@@H]4O)[C@@H](O)[C@@H](O)[C@@H]3O)CC[C@]3(C)C(=CC[C@H]4[C@@]5(C)C[C@@H](O)[C@@H](O)[C@](C)(CO)[C@@H]5CC[C@@]43C)[C@@H]12,outcome,[1],inactive
same,"activity change, negative = inhibition",[2],-1.63% (inactive)
same,outcome,[3],inactive
same,Potency,[4],> 20.6 µM (inactive)
same,Potency,[5],> 20.6 µM (inactive)
same,Potency,[6],inactive
same,outcome,[7],inactive
same,"activity change, negative = inhibition",[8],-3.24% (inactive)
same,max response,[8]; [12],-4%
same,max response,[8]; [13],-10.2%
same,Potency,[9],inactive
COc1ccc(C[C@@](C)(N)C(=O)O)cc1OC,outcome,[1],inactive
same,"activity change, negative = inhibition",[2],-8.96% (inactive)
same,outcome,[3],inactive
same,Potency,[4],> 20.6 µM (inactive)
same,Potency,[5],> 20.6 µM (inactive)
same,outcome,[7],inactive
same,"activity change, negative = inhibition",[8],-2.09% (inactive)
same,max response,[8]; [12],-10.3%
same,max response,[8]; [13],-12.4%
same,Potency,[9],inactive
same,outcome,[10],inactive
same,"activity, negative = inhibition",[11]; parasite line A,3.21% (inactive)
same,"activity, negative = inhibition",[11]; parasite line B,-23.5% (inactive)
same,Potency,AS120,inactive
same,Potency,C2A,inactive
same,Potency,CP237,inactive
same,Potency,CP238,inactive
same,Potency,CP252,inactive
same,Potency,FAB9,inactive
same,Potency,HB3,inactive
same,Potency,JCK,inactive
same,Potency,PAD,inactive
CC[C@H](CC[C@H](C)[C@@H]1CC[C@@H]2[C@H]3CC=C4C[C@@H](O)CC[C@]4(C)[C@H]3CC[C@]21C)C(C)C,outcome,[1],inactive
same,"activity change, negative = inhibition",[2],-3.85% (inactive)
same,outcome,[3],inactive
same,Potency,[4],> 20.6 µM (inactive)
same,Potency,[5],> 20.6 µM (inactive)
same,Potency,[6],inactive
same,outcome,[7],inactive
same,"activity change, negative = inhibition",[8],2.08% (inactive)
same,max response,[8]; [12],-14.8%
same,max response,[8]; [13],-14.7%
same,Potency,[9],inactive
CC[C@](C)(CN(C)C)OC(=O)c1ccccc1,outcome,[1],inactive
same,"activity change, negative = inhibition",[2],-26.6% (inactive)
same,outcome,[3],inactive
same,Potency,[4],> 20.6 µM (inactive)
same,Potency,[5],> 20.6 µM (inactive)
same,Potency,[6],inactive
same,outcome,[7],inactive
same,"activity change, negative = inhibition",[8],-5.12% (inactive)
same,max response,[8]; [12],-9.58%
same,max response,[8]; [13],-16.2%
same,Potency,[9],inactive
same,outcome,[10],inactive
same,"activity, negative = inhibition",[11]; parasite line A,5.48% (inactive)
same,"activity, negative = inhibition",[11]; parasite line B,4.88% (inactive)
same,Potency,AS120,inactive
same,Potency,C2A,inactive
same,Potency,CP238,inactive
same,Potency,CP252,inactive
same,Potency,FAB9,inactive
same,Potency,HB3,inactive
same,Potency,JCK,inactive
same,Potency,PAD,inactive
O=C(N/N=C\c1ccc([N+](=O)[O-])o1)c1ccc(O)cc1,outcome,[1],inactive
same,"activity change, negative = inhibition",[2],1.26% (inactive)
same,outcome,[3],inactive
same,Potency,[4],> 20.6 µM (inactive)
same,Potency,[5],> 20.6 µM (inactive)
same,outcome,[7],inactive
same,"activity change, negative = inhibition",[8],-1.38% (inactive)
same,max response,[8]; [12],-7.99%
same,max response,[8]; [13],-11.6%
same,Potency,[11]; parasite line A,1.41 µM (active)
same,Potency,[11]; parasite line B,2.82 µM (active)
same,Potency,AS120,2.82 µM (active)
same,Potency,C2A,3.16 µM (active)
same,Potency,CP237,2.51 µM (active)
same,Potency,CP238,3.16 µM (active)
same,Potency,CP252,3.16 µM (active)
same,Potency,FAB9,3.16 µM (active)
same,Potency,HB3,3.55 µM (active)
same,Potency,JCK,3.98 µM (active)
same,Potency,PAD,2.51 µM (active)
C[C@@H]1C(=O)O[C@@H]2C[C@]34[C@H]5C[C@@H](C(C)(C)C)[C@@]36[C@@H](OC(=O)[C@@H]6O)O[C@@]4(C(=O)O5)[C@@]12O,outcome,[1],inactive
same,"activity change, negative = inhibition",[2],0.0686% (inactive)
same,outcome,[3],inactive
same,Potency,[4],> 20.6 µM (inactive)
same,Potency,[5],> 20.6 µM (inactive)
same,Potency,[6],inactive
same,outcome,[7],inactive
same,"activity change, negative = inhibition",[8],-0.102% (inactive)
same,max response,[8]; [12],-9.92%
same,max response,[8]; [13],-6.41%
same,Potency,[9],inactive
CC1=C(C(=O)O)N2C(=O)[C@@H](NC(=O)[C@@H](N)c3ccc(O)cc3)[C@@H]2SC1,outcome,[1],inactive
same,"activity change, negative = inhibition",[2],-8.2% (inactive)
same,outcome,[3],inactive
same,Potency,[4],> 20.6 µM (inactive)
same,Potency,[5],> 20.6 µM (inactive)
same,Potency,[6],inactive
same,outcome,[7],inactive
same,"activity change, negative = inhibition",[8],1.21% (inactive)
same,max response,[8]; [12],-1.1%
same,max response,[8]; [13],-2.01%
same,Potency,[9],inactive
same,outcome,[10],inactive
same,"activity, negative = inhibition",[11]; parasite line A,9.01% (inactive)
same,"activity, negative = inhibition",[11]; parasite line B,1.57% (inactive)
same,Potency,AS120,inactive
same,Potency,C2A,inactive
same,Potency,CP237,inactive
same,Potency,CP238,inactive
same,Potency,CP252,inactive
same,Potency,FAB9,inactive
same,Potency,HB3,inactive
same,Potency,JCK,inactive
same,Potency,PAD,inactive
Cc1ccccc1OC[C@H](O)CO,outcome,[1],inactive
same,"activity change, negative = inhibition",[2],11.2% (inactive)
same,outcome,[3],inactive
same,Potency,[4],> 20.6 µM (inactive)
same,Potency,[5],> 20.6 µM (inactive)
same,Potency,[6],inactive
same,outcome,[7],inactive
same,"activity change, negative = inhibition",[8],-0.676% (inactive)
same,max response,[8]; [12],-3.4%
same,max response,[8]; [13],-5.46%
same,Potency,[9],inactive
O=C1CN(/N=C\c2ccc([N+](=O)[O-])o2)C(=O)N1,outcome,[1],inactive
same,"activity change, negative = inhibition",[2],-2.23% (inactive)
same,outcome,[3],inactive
same,Potency,[4],> 20.6 µM (inactive)
same,Potency,[5],> 20.6 µM (inactive)
same,Potency,[6],inactive
same,outcome,[7],inactive
same,"activity change, negative = inhibition",[8],1.21% (inactive)
same,max response,[8]; [12],3.28%
same,max response,[8]; [13],0.924%
same,Potency,[9],inactive
O=C(/C=C\c1ccc(O)c(O)c1)O[C@@H]1C[C@](O)(C(=O)O)C[C@@H](O)[C@@H]1O,outcome,[1],inactive
same,"activity change, negative = inhibition",[2],-0.271% (inactive)
same,outcome,[3],inactive
same,Potency,[4],> 20.6 µM (inactive)
same,Potency,[5],> 20.6 µM (inactive)
same,Potency,[6],inactive
same,outcome,[7],inactive
same,"activity change, negative = inhibition",[8],2.29% (inactive)
same,max response,[8]; [12],1.17%
same,max response,[8]; [13],3.23%
same,Potency,[9],inactive
O[C@@](CCN1CCCC1)(c1ccccc1)C1CCCCC1,outcome,[1],inactive
same,"activity change, negative = inhibition",[2],-61.1% (active)
same,outcome,[3],inactive
same,Potency,[4],> 20.6 µM (inactive)
same,Potency,[5],> 20.6 µM (inactive)
same,Potency,[6],inactive
same,"activity change, negative = inhibition",[8],-0.986% (inactive)
same,max response,[8]; [12],-8.38%
same,max response,[8]; [13],-9.51%
same,outcome,[10],inactive
same,"activity, negative = inhibition",[11]; parasite line A,-9.23% (inactive)
same,Potency,C2A,inactive
same,Potency,CP237,inactive
same,Potency,CP238,inactive
same,Potency,CP252,inactive
same,Potency,FAB9,inactive
same,Potency,HB3,inactive
same,Potency,JCK,inactive
